From PubChem BioAssay AID488890 (Southern Research Specialized Biocontainment Screening …, 2010)
In all, about 320,000 compounds went through this assay and about 1,300 (0.41%) were called active. About 3% were inconclusive and are not listed. How the calls were made is not given here. Not all results are given here. Measured potencies and affinities stand elsewhere.

Assay: growth inhibition of non-replicating M. tuberculosis (AID 488890);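 further: plate controls were DMSO cells for no effect and high antibiotic wells for full effect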
Details: Mycobacterium tuberculosis non-replicating, at 25 µM, stronger effect = higher value

In order of rising inhibition:
1. CSc1n[nH]c(/N=C/c2oc(O)c3ccccc23)n1  -21.1%
2. CC(C)Cn1cnc2c(=O)oc3ccccc3c21  -17.9%
3. Cc1nc(CNS(=O)(=O)c2ccccc2F)cs1  -17.8%
4. CN1CCC(NC(=O)c2cccs2)CC1  -14.8%
5. O=C(OCC(=O)c1c[nH]c2ccccc12)c1cccc([N+](=O)[O-])c1  -14.6%
6. CCOC(=O)C1CCCN(S(=O)(=O)c2c(C)noc2C)C1 (stereo not given)  -14.5%
7. CN(C)CCn1nnc2c(=O)oc3ccccc3c21  -13.7%
8. CCOC(=O)Oc1ccc(/C=C2\N=C(C)OC2=O)cc1  -12.5%
9. COc1ccc(C(=O)OCC(=O)Nc2ncc([N+](=O)[O-])s2)cc1OC  -11.2%
10. CCC(C)n1cnc2c(=O)oc3ccccc3c21 (stereo not given)  -10.2%
11. C/C(=N\NC(=O)c1ccc2c(c1)OCO2)c1ccc(C(=O)O)s1  -9.87%
12. CN1CCCC(C(=O)c2ccccc2)C1 (stereo not given)  -7.66%
13. Cc1ccc(CN2CC(C(=O)Nc3ncccc3C)CC2=O)cc1 (stereo not given)  -7.14%
14. CN(CC(=O)Nc1ccc(N2CCOCC2)cc1)C(=O)c1cc(F)c(F)cc1Cl  -5.8%
15. N#Cc1ccc(OCC(=O)Nc2nc(-c3cccnc3)cs2)cc1  -5.75%
16. CCOc1ccc(CC(=O)N/N=C/c2cccnc2)cc1  -5.71%
17. CCN(CC)C(=O)Cn1cc(C(=O)C(=O)NCc2cccnc2)c2ccccc21  -4.61%
18. CCn1c(C)nc2c(=O)oc3ccccc3c21  -3.87%
19. CC1CN(C(=O)c2cccs2)CC(C)O1 (stereo not given)  -2.97%
20. COc1ccc(/C(C)=N/Nc2nc3ccccc3nc2C)cc1  -2.93%
21. COc1ncnc(OC)c1S(=O)(=O)NCc1ccccc1  -2.39%
22. O=C(CNC(=O)c1ccc(Cl)cc1)NC1CCCCC1  -2.3%
23. Cc1[nH]n2cnnc2c(=O)c1Br  -1.45%
24. CCOC(=O)c1nnc(-c2cccs2)nc1Oc1ccc(Cl)cc1  -0.21%
25. O=C(c1cccc(F)c1)N1CCN(C(=O)C2CC2)CC1  0.47%
26. CCN(CCCNC(=O)C1c2ccccc2C(=O)N(CCOC)C1c1ccc(F)cc1)Cc1ccccc1 (stereo not given)  1.48%
27. CN1CCCC(C(=O)c2ccc(Cl)cc2)C1 (stereo not given)  2.9%
28. Cc1cccc(C(=O)OCC(=O)c2c(C)[nH]c3ccccc23)c1O  3.19%
29. COc1ccc(C(=O)COC(=O)c2ccc(OC)c(OC)c2)cc1OC  3.56%
30. O=C(O)c1cc(N2C(=O)C3CCCCC3C2=O)ccc1NCc1cccnc1 (stereo not given)  4.47%
31. O=C(Cc1ccccc1[N+](=O)[O-])OCC(=O)c1c[nH]c2ccccc12  4.48%
32. Cc1csc(N2CCCC2c2nc3cc(Cl)c(N4CCCCC4)cc3n2CCOCCO)n1 (stereo not given)  5.44%
33. O=C(NCCCCl)C1CC(=O)N(CCc2ccc(F)cc2)C1 (stereo not given)  5.65%
34. Cc1ccc(-n2nnc3c(=O)oc4ccccc4c32)cc1  6.67%
35. COc1cccc(/C=N/NC(=O)c2nnn(-c3nonc3N)c2-c2cccs2)c1  7.66%
36. COc1cc(OC)cc(C(C(=O)NC2CCCCC2)N(C(=O)c2ccno2)c2ccccc2)c1 (stereo not given)  8.21%
37. CSc1nc(-c2ccco2)nn1C(=O)c1ccc(C)cc1  8.76%
38. CNCc1ccccc1OCc1ccccc1F  8.9%
39. Cc1ccc(-c2cc(C(F)(F)F)n3ncc(C(=O)N4CCCc5ccccc54)c3n2)cc1  9.06%
40. O=C(CSc1nc(=O)n(CCCN2CCOCC2)c2c1CCCC2)Nc1ccccc1Cl  11.7%
41. COc1ccc(OC(=O)c2cn(C)nc2C(F)(F)F)cc1  12.6%
42. COc1ccc(NC(=O)CN(C)C(=O)c2ccc(-c3ccccc3Cl)o2)cc1  12.7%
43. COc1ccc(-c2nc(NC(=O)Cn3cnnn3)sc2C)cc1  13.2%
44. COC(=O)c1ccc(/C=C/C(=O)OCC(=O)NCc2cccs2)cc1  13.7%
45. CN1CC(C(=O)c2ccccc2)C(C(=O)c2ccccc2)C1 (stereo not given)  14.7%
46. CC(C)CN(C(=O)COC(=O)c1cccn1C)c1c(N)n(Cc2ccccc2)c(=O)[nH]c1=O  16.9%
47. COc1ccc(/C(C)=N/Nc2nc3ccccc3nc2C)cc1OC  18.1%
48. CC12CN3CC(C)(CN(C1)C3c1ccc([N+](=O)[O-])o1)C2=O (stereo not given)  18.6%
49. CCCCN(CCCC)Cc1ccc(N)cc1  19.4%
50. Cc1cc(C(=O)OCC(=O)N2CCC(c3ccccc3)=N2)ccc1[N+](=O)[O-]  22.1%
51. CCN(C/C=C/c1ccccc1OC)Cc1ccccc1  27.1%
52. C[C@@H]1CN([C@H](C)CO)C(=O)c2cc(NC(=O)C3CCCCC3)ccc2O[C@@H]1CN(C)Cc1ccc(C(F)(F)F)cc1  28%
53. CCOC(=O)c1c(C)[nH]c(C)c1C(=O)COC(=O)c1cccs1  28.9%
54. NS(=O)(=O)c1ccc(CCNC(=S)Nc2ccc(F)cc2)cc1  30%
55. Cc1[nH]c2ccccc2c1C(=O)COC(=O)c1ccccc1O  31.1%
56. CC(=O)Oc1ccc(/C=C2/Oc3ccccc3C2=O)cc1  36%
57. COc1ccc(/C=N/NC(=O)c2ccc3c(c2)OCO3)c(C(=O)O)c1OC  37.5%
58. CCC12CN3CC(CC)(CN(C1)C3c1ccc([N+](=O)[O-])o1)C2=O (stereo not given)  38.4%
59. COC(=O)C1=C(c2ccc(F)cc2OCc2ccccc2)C[C@@H]2CC[C@H]1N2C(=O)NC1CCCCC1  39.2%
60. CCOc1ccc(OCCCC(=O)NC2=NCCS2)cc1  40.7%
61. CC(C)(C)OC(=O)NCCc1nnc(SCc2ccc(Cl)cc2Cl)o1  41.4%
62. CC(=O)Oc1ccc2nc(-c3ccco3)oc(=O)c2c1  42%
63. O=C(CCCOc1ccccc1)Nc1cccnc1  44.6%
64. N#Cc1ccc(OCC(=O)Nc2ccncc2)cc1  46.2%
65. CCOC(=O)c1c(C)[nH]c(C)c1C(=O)COC(=O)/C=C/c1ccccc1[N+](=O)[O-]  46.8%
66. CC(=O)c1ccc(NC(=O)Cc2cccs2)cc1  47%
67. CCc1ccc(C(=O)COC(=O)CNC(=O)Cc2ccccc2)cc1  47.9%
68. O=C(COc1ccc([N+](=O)[O-])cc1)Nc1cccnc1  51.3%
69. CN1CC(C(=O)c2ccc(Cl)cc2)C(c2ccc(Cl)cc2Cl)C1 (stereo not given)  55.7%
70. N#Cc1ccc(COC(=O)c2cccnc2Cl)cc1  57%
71. CCOc1ccc(OCc2cccc(C(=O)N/N=C/c3cccnc3)c2)cc1  59.6%
72. CC(C)(C)OC(=O)NCCc1nnc(SCc2ccc(Cl)cc2)o1  64.8%
73. CCc1cc(C(=O)OCC(=O)N2CCC(c3ccccc3)=N2)sc1C  65.9%
74. CC(C)(C)c1ccc(OCCC(=O)NC2=NCCS2)cc1  66.8%
75. O=c1oc2ccccc2c2c1nnn2CCO  97.3%
